Where “and” joins values, the source holds several entries; their conditions need not be identical. Identical values can stand only once. Records with an inconclusive call do not appear. A structure can be active in one record and inactive in another. Calls of active or inactive are those of the source. Calls come from the whole dose curve; as a rule, active = well fitted inhibition curve with a large enough effect in the repeat runs; inconclusive = weak or mixed curves, or effect the other way; inactive = no such curve, though single readings can be large or run the other way.
Assay: qHTS assay to identify small molecule antagonists of the retinoic acid receptor (RAR) signaling pathway (AID 1159552; note: nearly all actives have a fitted effect of over 50% in size)
Settings: C3RL4 RARE luciferase reporter, retinol-stimulated, 6 h; series mostly up to 92.4 µM; activity, negative = inhibition: at the top concentration
Excerpt: National Center for Advancing Translational Sciences [NCATS]
NIH Chemical Genomics Center [NCGC]
U.S. Environmental Protection Agency [EPA]
National Institutes of Environmental Health Sciences [NIEHS]
National Toxicology Program [NTP]
U.S. Food and Drug Administration [FDA]
All-trans Retinoic acid (atRA) is the potent natural metabolite of retinol and plays an important role in normal embryonic development and maintenance of cellular phenotype in adult animals. atRA is the activating ligand for the retinoic acid receptors (RARs) which form heterodimers with retinoid X receptors (RXRs) on the retinoic acid response element (RARE). Through activation of the RAR/RXRs nuclear receptors, atRA regulates the transcription of a large number of protein-coding genes and regulatory RNAs. Intracellular levels of atRA are controlled by the retinol signaling pathway (RSP) that regulates the biosynthesis and catabolism of atRA to maintain physiological levels. Chemicals that interfere with the RSP can cause abnormal intracellular levels of atRA and therefore are potential developmental toxicants. To assess compounds for the potential adverse effect on embryonic development through interfering with retinol signaling, a cell-based RARE luciferase reporter gene assay was used. C3RL4 cell line (OARSA/CFSAN/FDA, Laurel, MD) was used to screen Tox21 10K compound library for identifying inhibitors of the RSP.
Tox21 Assay Protocol Summary:
C3RL4 cells were seeded at 1,000/well in 4 uL of assay medium into white solid 1,536-well tissue culture plates (Greiner Bio-One North America Inc. Monroe, NC) using a Multidrop Combi (Thermo Scientific, Waltham, MA) dispenser. After incubation at 37 C and 5% CO2 for an overnight, 23 nL of compounds dissolved in DMSO, positive control or DMSO only were transferred by a Pintool station (Kalypsys, San Diego, CA). One ul of 1 uM (final concentration) of Retinol was added right after the compound addition by using a Flying Reagent Dispenser (FRD) (Aurora Discovery, San Diego, CA). After 6 hr incubation at 37 C and 5% CO2, 5 uL of Amplite Luciferase reagent (AAT Bioquest Inc. Sunnyvale, CA) was added to each assay plate using an FRD. Luminescence was quantified on a ViewLux plate reader (PerkinElmer, Waltham, MA) after 30 min incubation at room temperature.
% is set by controls: 0 for no effect and ±100 for the full control effect; potency is the fitted concentration of half-maximal effect.

| Compound | Potency | activity, negative = inhibition |
| --- | --- | --- |
| CC(C)(C)CC(C)(C)c1ccc(OCCOCC[N+](C)(C)Cc2ccccc2)cc1 | 43.2 µM (active) and 29.8 µM (active) | – |
| S=c1[nH]c2ccccc2s1 | – | 137% (inactive) |
| CN(C)CCCOC1(Cc2ccccc2)CCCCCC1 | – | -7.23% [at 42.5 µM] (inactive) |
| Nc1cc(C(F)(F)F)ccc1S | 6.68 µM (active) | – |
| O=Cc1cc(O)ccc1Br | – | -2.54% (inactive) |
| CN1CCN(CCC(=O)N2c3ccccc3Sc3ccc(C(F)(F)F)cc32)CC1 | 29.8 µM (active) | – |
| CN(C)[C@@H]1C(=O)C(C(N)=O)=C(O)[C@@]2(O)C(=O)C3=C(O)c4c(O)ccc(Cl)c4[C@@H](O)[C@H]3C[C@@H]12 | – | -3.31% [at 42.5 µM] (inactive) |
| Cn1cc(C(=O)[C@@H]2CCc3nc[nH]c3C2)c2ccccc21 | – | 37.4% [at 42.5 µM] (inactive) |
| CC(C)(C)c1ccc(C(=O)CCCN2CCC(OC(c3ccccc3)c3ccccc3)CC2)cc1 | 26.6 µM (active) | – |
| CCCC(=O)OC[C@@H](OC(=O)CCC)[C@@H](OC(=O)CCC)[C@H](Cn1c2nc(=O)[nH]c(=O)c-2nc2cc(C)c(C)cc21)OC(=O)CCC | – | -16.2% [at 42.5 µM] (inactive) |
| O=[N+]([O-])c1ccccc1Nc1ccccc1 | – | -4.24% (inactive) |
| COc1ccc(-c2ccc3cc(C(=O)O)ccc3c2)cc1C12CC3CC(CC(C3)C1)C2 | – | 2.68% [at 42.5 µM] (inactive) |
| c1ccc(CSCc2ccccc2)cc1 | – | 50.1% (inactive) |
| N#CSc1ccc(N)c([N+](=O)[O-])c1 | 17.3 µM (active) | – |
| Cc1cc(CCN2CCN(c3nsc4ccccc34)CC2)cc2c1NC(=O)CC2(C)C | 30.6 µM (active) | – |
| COc1cc(/C=C/C(=O)O[C@H]2CC[C@]34C[C@]35CC[C@]3(C)[C@@H]([C@H](C)CCC=C(C)C)CC[C@@]3(C)[C@@H]5CC[C@H]4C2(C)C)ccc1O | – | -22.1% [at 42.5 µM] (inactive) |
| CCC(N)(CO)CO | – | 13.1% (inactive) |
| Oc1c(Cl)cc(Cl)c2cccnc12 | – | 41.8% [at 42.5 µM] (inactive) |
| NNc1nc(-c2ccccc2)cs1 | – | 76.8% (inactive) |
| CCCCCCCCCCCCCCCS(=O)(=O)Oc1ccccc1 | – | -10.1% [at 42.5 µM] (inactive) |

| Compound | Potency | activity, negative = inhibition |
| --- | --- | --- |
| NNC(=O)c1cccc(C(=O)NN)c1 | – | 31.3% (inactive) |
| O=c1cc(-c2ccc(O)cc2)oc2cc(O)cc(O)c12 | inactive | – |
| OCCN(CCO)c1nc(N2CCCCC2)c2nc(N(CCO)CCO)nc(N3CCCCC3)c2n1 | – | -15.6% [at 42.5 µM] (inactive) |
| CC/C(=C(\c1ccc(O)cc1)c1ccc(OCCN(C)C)cc1)c1ccccc1 | 68.7 µM (active) | – |
| CCN(C(=O)N(CC)c1ccccc1)c1ccccc1 | – | -14.6% (inactive) |
| O=C(O)c1c(Cl)cccc1Cl | – | 37.6% (inactive) |
| CC(=O)OCC(C)OC(C)=O (stereo not given) | – | 48.3% (inactive) |
| Clc1ccc2nsnc2c1NC1=NCCN1 | – | 15.6% [at 42.5 µM] (inactive) |
| Cc1cc(O)c2ccccc2c1O | 16.8 µM (active) | – |
| O=C(NOCC1CC1)c1ccc(F)c(F)c1Nc1ccc(I)cc1Cl | – | -2.31% [at 42.5 µM] (inactive) |
| CCCCCCCCCCCC(=O)NCCCN(C)C | 54.5 µM (active) | – |
| CCCCC(CC)COP(=O)(O)OCC(CC)CCCC (stereo not given) | inactive and 48.6 µM (active) | – |
| CCCCCOC(=O)CCCC | – | 15.8% (inactive) |
| CCOc1nc2cccc(C(=O)OC(C)OC(=O)OC3CCCCC3)c2n1Cc1ccc(-c2ccccc2-c2nn[nH]n2)cc1 (stereo not given) | 48.5 µM (active) | – |
| CSc1ccc(/C=C2/C(C)=C(CC(=O)O)c3cc(F)ccc32)cc1 | – | -12.5% [at 42.5 µM] (inactive) |
| Cc1cc(O)c(Cl)c(C)c1Cl | – | -18.1% (inactive) |
| CC[C@H]1O[C@]2(CC[C@@H]1C)C[C@@H]1C[C@@H](C/C=C(\C)C[C@@H](C)/C=C/C=C3\CO[C@@H]4[C@H](O)C(C)=C[C@@H](C(=O)O1)[C@]34O)O2 | 42.9 µM (active) | – |
| CCOC(=O)O[C@H](C)OC(=O)c1ccc2c(c1)cc(C(=O)NC1CCN(C(C)C)CC1)n2Cc1cc(-c2ccc(Cl)s2)on1 | 12.8 µM (active) | – |
| Cc1c(C)c2c(c(C)c1OC(=O)CCC(=O)O)CC[C@@](C)(CCC[C@H](C)CCC[C@H](C)CCCC(C)C)O2 | – | -0.514% (inactive) |
| COc1cc(-c2ccc(N=C=O)c(OC)c2)ccc1N=C=O | – | -6.82% [at 42.5 µM] (inactive) |

— PubChem BioAssay (Tox21)
